The values below come from PubChem BioAssay (EPA / NIEHS).

For experiment [1], the target named is Myc proto-oncogene protein (Homo sapiens) (UniProt P01106). The experiment is described as follows: ATG_Myc_CIS: Attagene CIS-FACTORIAL HepG2 Assay for human Myelocytomatosis (Myc) Proto-Oncogene Transcription Factor (AID 2282990). To be noted: HepG2, Attagene cis-reporter transcription factor activity; actives raise or lower the signal. An outline of the steps:
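After 24 h chemical treatment of HepG2 cells carrying multiplexed cis-regulated reporter constructs, reporter transcripts quantified by RT-PCR and capillary electrophoresis of fluorescent fragments. Gain or loss fitted against DMSO baseline.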

The nature of experiment [2]: ATG_NF_kB_CIS: Attagene CIS-FACTORIAL HepG2 Assay for human Nuclear Factor Kappa B (NF-kB) (AID 2282991). To be noted: HepG2 Attagene cis-factorial NF-kB reporter mRNA; actives raise or lower the signal. An outline of the steps:
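Fluorescence of labelled RT-PCR products separated by capillary electrophoresis gives reporter mRNA levels from transfected HepG2 cells exposed 24 h; values are fitted in both directions relative to DMSO.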

Experiment [3] can be described thus: ATG_NRF2_ARE_CIS: Attagene CIS-FACTORIAL HepG2 Assay for human Nuclear Factor Erythroid 2 Related Factor 2 (NFR2) response to Antioxidant Response Elements (ARE) (AID 2282992). The conditions noted are these: HepG2 Attagene ARE/NRF2 reporter, transcription factor activity; actives raise or lower the signal. The gist of the method: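 Cis-factorial assay: transfected HepG2 reporter library, 24 h dosing, mRNA readout via RT-PCR/CE; DMSO-referenced bidirectional analysis.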

Experiment [4] can be described thus: ATG_Oct_MLP_CIS: Attagene CIS-FACTORIAL HepG2 Assay for human Octamer-Binding Transcription Factor (Oct) (AID 2282993). To be noted: HepG2 Attagene cis-factorial Oct reporter, mRNA; actives raise or lower the signal. The gist of the method:
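HepG2 cells transiently transfected with cis-element-driven reporter transcription units (endogenous TF activity); 24 h compound exposure. Reporter mRNA quantified by RT-PCR, 6-FAM labelling, HpaI digestion and capillary electrophoresis; bidirectional fit versus DMSO baseline.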

A short description of experiment [5]: BSK_3C_TissueFactor: BioMAP Diversity Plus: 3C Assay for Tissue Factor Biomarker Activity (AID 2282997). To be noted: BioMAP 3C HUVEC, tissue factor biomarker readout; actives raise or lower the signal. An outline of the steps:
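Dosing of human umbilical vein endothelial cells preceded a 24 h incubation. Tissue Factor was then read by ELISA, with increases and decreases both scored relative to DMSO controls.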

Experiment [6] is described as follows: BSK_3C_uPAR: BioMAP Diversity Plus: 3C Assay for Urokinase-type plasminogen activator receptor (uPAR) Biomarker Activity (AID 2282998). The conditions noted are these: BioMAP 3C HUVEC, uPAR biomarker ELISA; actives raise or lower the signal. The gist of the method:
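Primary human umbilical vein endothelial cells, 3C system; surface uPAR measured by ELISA 24 h after dosing. Cytotoxicity via SRB total protein in parallel cultures; bidirectional fit against DMSO.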
(In an ELISA, binding on a coated surface is turned into a signal by an enzyme label.)

Experiment [7] in a line: BSK_3C_VCAM1: BioMAP Diversity Plus: 3C Assay for Vascular cell adhesion molecule 1 (VCAM1) Biomarker Activity (AID 2282999). The conditions noted are these: BioMAP 3C HUVEC, VCAM1 ELISA, cytokine-stimulated; actives raise or lower the signal. The gist of the method:
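Endothelial cells from human umbilical vein are treated with test chemical. At 24 h, VCAM-1 is measured by ELISA, and responses in either direction are fitted relative to DMSO.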

The nature of experiment [8]: BSK_4H_Eotaxin3: BioMAP Diversity Plus: 4H Assay for Eotaxin 3 Biomarker Activity (AID 2283000).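 On outcome: CCL26 protein level quantified by ELISA in parallel with SRB cytotoxicity check.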 To be noted: primary human endothelial cells (HUVEC); actives raise or lower the signal. The gist of the method: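 Human umbilical vein endothelial cells (BSK_4H system) dosed with test chemical; Eotaxin-3 (CCL26) measured by ELISA 24 h after dosing. Bidirectional curve fitting relative to DMSO negative control as baseline.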

Experiment [9] deals with human Peroxisome Proliferator-activated Receptor alpha (PPARa), PPARA (gene 5465) (UniProt Q07869). The experiment is described as follows: ATG_PPARa_TRANS: Attagene TRANS-FACTORIAL HepG2 Assay for human Peroxisome Proliferator-activated Receptor alpha (PPARa) (AID 2283001; active means hit-call score of the fitted dose curve at least 0.9, where 1 is the maximum;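 on AC50: potency for gain of reporter signal over DMSO so agonist or activator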). The gist of the method:
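Read-out is fluorescence of reporter cDNA fragments resolved by capillary electrophoresis after RT-PCR. Human HepG2 liver cells carried transfected PPARa-Gal4 chimera and GAL4-UAS reporter units, treated 24 h; activity scored as increase over DMSO.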

Read-out in experiment [10]: Intercellular Adhesion Molecule 1 (ICAM1), ICAM1 (gene 3383)
The experiment is described as follows: BSK_3C_ICAM1: BioMAP Diversity Plus: 3C Assay for Intercellular Adhesion Molecule 1 (ICAM1) Biomarker Activity (AID 2283003). To be noted: primary human endothelial cells (HUVEC); actives raise or lower the signal. The gist of the method: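 ICAM-1 levels measured by ELISA after HUVEC cultures in the 3C system had been dosed for 24 h. Gain or loss of signal relative to DMSO was fitted in both directions.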

Experiment [11] deals with Retinoic acid receptor alpha (Homo sapiens) (UniProt P10276). Kind of experiment: ATG_RARa_TRANS: Attagene TRANS-FACTORIAL HepG2 Assay for human Retinoic Acid Receptor alpha (RARa) (AID 2283005; active means hit-call score of the fitted dose curve at least 0.9, where 1 is the maximum). The gist of the method:
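Reporter transcripts, measured by RT-PCR with fluorescent labeling and capillary electrophoresis after 24 h dosing, reflect activity of an exogenous human RARa–GAL4 fusion in transiently transfected HepG2. Fitted for increase relative to DMSO.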

The nature of experiment [12]: BSK_3C_Proliferation: Cell Proliferation Assessment in the BioMAP Diversity Plus: 3C Assay (AID 2283006).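 On AC50: potency may reflect either rise or fall in cell number versus DMSO.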 To be noted: primary human endothelial cells (HUVEC). The gist of the method: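 Read-out is total protein by SRB absorbance at 560 nm, taken as a proxy for relative cell number. Primary human umbilical vein endothelium cultured below confluence was dosed for 48 h, TCA-fixed and SRB-stained; curves were fitted bidirectionally versus DMSO.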

For experiment [13], the target named is Nuclear receptor subfamily 1 group I member 2 (Homo sapiens) (UniProt O75469). Kind of experiment: ATG_PXR_TRANS: Attagene TRANS-FACTORIAL HepG2 Assay for human Pregnane X Receptor (PXR) (AID 2283008; active means hit-call score of the fitted dose curve at least 0.9, where 1 is the maximum). The gist of the method:
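Fluorescence intensity of FAM-labelled, HpaI-digested reporter amplicons, separated by capillary electrophoresis, quantifies induction. HepG2 cells with PXR-Gal4 trans-reporter system were exposed 24 h; DMSO defines baseline.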

Experiment [14] addresses human Retinoic Acid Receptor gamma (RARg), RARG (gene 5916) (UniProt P13631). The experiment is described as follows: ATG_RARg_TRANS: Attagene TRANS-FACTORIAL HepG2 Assay for human Retinoic Acid Receptor gamma (RARg) (AID 2283009; active means hit-call score of the fitted dose curve at least 0.9, where 1 is the maximum). The gist of the method: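 Transient transfection of HepG2 with multi-reporter constructs, then 24 h chemical treatment. Total RNA isolated, reverse-transcribed, PCR-amplified, fluorescently labelled and resolved by capillary electrophoresis; activity scored as mRNA induction versus DMSO.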

The target in experiment [15] is human RAR-related Orphan Receptor beta (RORb), RORB (gene 6096) (UniProt Q92753). The experiment is described as follows: ATG_RORb_TRANS: Attagene TRANS-FACTORIAL HepG2 Assay for human RAR-related Orphan Receptor beta (RORb) (AID 2283010; active means hit-call score of the fitted dose curve at least 0.9, where 1 is the maximum). The gist of the method: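 Readout is reporter-gene mRNA induction, detected as fluorescence after RT-PCR and capillary electrophoresis, fitted for gain of signal against DMSO controls. Transiently transfected HepG2 liver cells carrying GAL4-UAS reporter constructs were treated for 24 hours.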
Chain of human RAR-related Orphan Receptor beta (RORb), RORB (gene 6096) (Q92753 whole entry, looked up, the tested form may be a part): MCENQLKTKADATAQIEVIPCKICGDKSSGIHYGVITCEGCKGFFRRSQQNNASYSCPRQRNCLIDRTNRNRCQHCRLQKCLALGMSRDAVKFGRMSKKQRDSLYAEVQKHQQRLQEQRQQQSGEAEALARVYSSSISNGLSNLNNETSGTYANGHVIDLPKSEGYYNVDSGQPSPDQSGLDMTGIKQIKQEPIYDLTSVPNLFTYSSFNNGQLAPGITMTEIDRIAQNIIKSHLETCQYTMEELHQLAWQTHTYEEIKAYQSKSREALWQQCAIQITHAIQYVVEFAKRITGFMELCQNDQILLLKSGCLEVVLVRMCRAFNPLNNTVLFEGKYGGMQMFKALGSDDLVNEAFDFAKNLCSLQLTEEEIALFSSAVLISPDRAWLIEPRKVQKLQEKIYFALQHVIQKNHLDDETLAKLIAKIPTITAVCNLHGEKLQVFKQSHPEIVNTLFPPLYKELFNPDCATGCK

The target of experiment [16] is human RAR-related Orphan Receptor gamma (RORg), RORC (gene 6097) (UniProt P51449). Kind of experiment: ATG_RORg_TRANS: Attagene TRANS-FACTORIAL HepG2 Assay for human RAR-related Orphan Receptor gamma (RORg) (AID 2283011; active means hit-call score of the fitted dose curve at least 0.9, where 1 is the maximum). An outline of the steps:
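Reporter transcripts from a transfected RORg-GAL4 chimera in HepG2 cells were quantified 24 h after dosing by RT-PCR, 6-FAM labelling, HpaI digestion and capillary electrophoresis; increases over DMSO baseline were fitted.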

Experiment [17] has as its target Peroxisome proliferator-activated receptor gamma (Homo sapiens) (UniProt P37231). The experiment is described as follows: ATG_PPARg_TRANS: Attagene TRANS-FACTORIAL HepG2 Assay for human Peroxisome Proliferator-activated Receptor-gamma (PPARg) (AID 2283007; active means hit-call score of the fitted dose curve at least 0.9, where 1 is the maximum). The gist of the method: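 Twenty-four hours after chemical dosing of transiently transfected HepG2 cells, isolated RNA was converted to cDNA, reporter sequences amplified and 6-FAM-labelled, then HpaI-digested and analysed by capillary electrophoresis. Signal increase against DMSO was fitted.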

Experiment [18] has as its target Cellular tumor antigen p53 (Homo sapiens) (UniProt P04637). The experiment is described as follows: ATG_p53_CIS: Attagene CIS-FACTORIAL HepG2 Assay for human p53 Transcription Factor (AID 2282994). To be noted: HepG2 p53 cis-element reporter, Attagene mRNA; actives raise or lower the signal. An outline of the steps:
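Using HepG2 hepatoma cells carrying cis-acting multiplexed reporters, mRNA induction is detected after a 24 h exposure. Gain- and loss-of-signal responses are fitted relative to DMSO-treated cells.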

In experiment [19] the target is human Retinoic Acid Receptor beta (RARb), RARB (gene 5915) (UniProt P10826). Kind of experiment: ATG_RARb_TRANS: Attagene TRANS-FACTORIAL HepG2 Assay for human Retinoic Acid Receptor beta (AID 2283004; active means hit-call score of the fitted dose curve at least 0.9, where 1 is the maximum). An outline of the steps:
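Induction of reporter mRNA from a chimeric RARb-Gal4 construct was measured by RT-PCR, FAM labelling, HpaI digestion and capillary electrophoresis. Measurements followed 24 h compound treatment of transiently transfected human HepG2 liver cells, with DMSO as baseline.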

Several values for one entry are separate records, joined by “and”; a condition that tells them apart may be missing. Equal entries are not always repeated. Results filed as inconclusive are left out. The source holds several records for some structures; these can differ, active in one and inactive in another. Activity calls are given as the source filed them. How the source made its calls, unless noted: active means hit-call score of the fitted dose curve at least 0.9, where 1 is the maximum; inactive means score below 0.9.

Chain of human RAR-related Orphan Receptor gamma (RORg), RORC (gene 6097) (P51449 whole entry, looked up, the tested form may be a part): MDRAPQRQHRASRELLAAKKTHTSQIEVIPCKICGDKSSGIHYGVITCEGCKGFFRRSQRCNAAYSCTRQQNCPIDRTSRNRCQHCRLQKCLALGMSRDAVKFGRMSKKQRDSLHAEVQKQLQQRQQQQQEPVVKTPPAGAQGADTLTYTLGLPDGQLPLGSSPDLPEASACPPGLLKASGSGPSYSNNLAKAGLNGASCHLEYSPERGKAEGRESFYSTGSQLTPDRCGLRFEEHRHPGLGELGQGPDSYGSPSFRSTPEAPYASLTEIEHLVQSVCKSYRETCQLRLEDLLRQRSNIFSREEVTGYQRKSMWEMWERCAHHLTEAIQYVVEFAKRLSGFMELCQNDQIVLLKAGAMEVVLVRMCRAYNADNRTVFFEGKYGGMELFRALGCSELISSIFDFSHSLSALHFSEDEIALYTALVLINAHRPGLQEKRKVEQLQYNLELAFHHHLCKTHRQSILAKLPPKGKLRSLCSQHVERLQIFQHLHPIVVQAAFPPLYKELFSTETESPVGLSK
Chain of Peroxisome proliferator-activated receptor gamma (Homo sapiens) (P37231 whole entry, looked up): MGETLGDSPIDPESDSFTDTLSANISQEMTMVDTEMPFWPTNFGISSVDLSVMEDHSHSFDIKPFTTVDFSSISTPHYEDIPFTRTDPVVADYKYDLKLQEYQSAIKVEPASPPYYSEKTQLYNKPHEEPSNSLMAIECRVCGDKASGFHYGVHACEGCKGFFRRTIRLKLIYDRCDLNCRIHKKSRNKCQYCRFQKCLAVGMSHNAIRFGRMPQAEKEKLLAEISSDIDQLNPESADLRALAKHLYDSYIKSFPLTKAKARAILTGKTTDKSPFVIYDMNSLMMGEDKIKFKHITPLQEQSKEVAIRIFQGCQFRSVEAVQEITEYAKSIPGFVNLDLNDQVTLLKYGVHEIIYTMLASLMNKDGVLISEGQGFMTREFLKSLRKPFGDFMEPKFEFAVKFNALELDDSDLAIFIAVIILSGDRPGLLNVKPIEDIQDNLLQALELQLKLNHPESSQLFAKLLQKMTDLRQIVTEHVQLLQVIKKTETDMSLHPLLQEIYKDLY
Chain of Myc proto-oncogene protein (Homo sapiens) (P01106 whole entry, looked up, the tested form may be a part): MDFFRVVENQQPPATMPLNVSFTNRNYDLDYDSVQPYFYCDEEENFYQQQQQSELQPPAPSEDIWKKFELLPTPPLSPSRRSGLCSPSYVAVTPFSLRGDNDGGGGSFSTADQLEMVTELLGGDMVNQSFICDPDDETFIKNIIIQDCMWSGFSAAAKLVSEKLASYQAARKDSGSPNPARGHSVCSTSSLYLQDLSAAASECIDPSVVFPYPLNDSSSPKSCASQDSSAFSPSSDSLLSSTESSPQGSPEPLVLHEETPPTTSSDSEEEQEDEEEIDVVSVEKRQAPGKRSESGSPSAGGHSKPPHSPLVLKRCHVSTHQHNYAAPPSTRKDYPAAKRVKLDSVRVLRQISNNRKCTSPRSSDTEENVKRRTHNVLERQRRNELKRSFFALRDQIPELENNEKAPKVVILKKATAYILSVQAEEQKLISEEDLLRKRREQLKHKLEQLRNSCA
Chain of Nuclear receptor subfamily 1 group I member 2 (Homo sapiens) (O75469 whole entry, looked up, the tested form may be a part): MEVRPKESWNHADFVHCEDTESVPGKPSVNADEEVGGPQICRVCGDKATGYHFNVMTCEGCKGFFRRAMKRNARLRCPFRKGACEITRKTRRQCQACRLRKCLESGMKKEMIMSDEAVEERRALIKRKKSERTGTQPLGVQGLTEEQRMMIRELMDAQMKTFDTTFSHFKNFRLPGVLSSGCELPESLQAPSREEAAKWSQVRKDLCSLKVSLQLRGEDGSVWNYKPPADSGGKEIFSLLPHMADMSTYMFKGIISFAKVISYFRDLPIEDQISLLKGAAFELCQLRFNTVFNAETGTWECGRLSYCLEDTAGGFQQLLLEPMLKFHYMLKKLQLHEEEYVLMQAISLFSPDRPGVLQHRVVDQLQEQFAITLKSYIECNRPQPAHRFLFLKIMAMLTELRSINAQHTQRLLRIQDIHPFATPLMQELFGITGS
Chain of human Peroxisome Proliferator-activated Receptor alpha (PPARa), PPARA (gene 5465) (Q07869 whole entry, looked up, the tested form may be a part): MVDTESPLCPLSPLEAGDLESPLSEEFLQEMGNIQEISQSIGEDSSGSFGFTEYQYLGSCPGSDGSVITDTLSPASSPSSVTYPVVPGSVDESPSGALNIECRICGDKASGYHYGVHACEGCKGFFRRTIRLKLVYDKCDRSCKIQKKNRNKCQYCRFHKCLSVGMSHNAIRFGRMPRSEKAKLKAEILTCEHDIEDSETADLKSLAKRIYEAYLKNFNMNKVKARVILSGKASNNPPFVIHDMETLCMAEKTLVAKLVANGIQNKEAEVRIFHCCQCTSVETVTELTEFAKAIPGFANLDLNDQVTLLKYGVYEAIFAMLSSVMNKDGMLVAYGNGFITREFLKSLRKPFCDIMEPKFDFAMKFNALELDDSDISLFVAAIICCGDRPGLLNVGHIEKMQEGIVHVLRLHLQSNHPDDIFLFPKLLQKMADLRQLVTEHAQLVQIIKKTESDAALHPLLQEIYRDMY
Chain of human Retinoic Acid Receptor beta (RARb), RARB (gene 5915) (P10826 whole entry, looked up, the tested form may be a part): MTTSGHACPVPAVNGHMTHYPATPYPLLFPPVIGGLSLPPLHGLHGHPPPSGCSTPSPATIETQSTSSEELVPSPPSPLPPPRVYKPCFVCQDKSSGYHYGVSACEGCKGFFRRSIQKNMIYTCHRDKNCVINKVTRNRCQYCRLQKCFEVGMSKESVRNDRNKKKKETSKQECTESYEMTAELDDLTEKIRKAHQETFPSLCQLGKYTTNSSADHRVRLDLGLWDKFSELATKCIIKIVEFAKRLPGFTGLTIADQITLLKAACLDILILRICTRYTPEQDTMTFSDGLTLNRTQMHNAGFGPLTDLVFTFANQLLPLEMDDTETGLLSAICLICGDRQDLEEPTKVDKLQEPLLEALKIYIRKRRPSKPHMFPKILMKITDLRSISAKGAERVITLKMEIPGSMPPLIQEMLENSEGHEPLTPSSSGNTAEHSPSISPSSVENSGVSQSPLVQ
Chain of Cellular tumor antigen p53 (Homo sapiens) (P04637 whole entry, looked up): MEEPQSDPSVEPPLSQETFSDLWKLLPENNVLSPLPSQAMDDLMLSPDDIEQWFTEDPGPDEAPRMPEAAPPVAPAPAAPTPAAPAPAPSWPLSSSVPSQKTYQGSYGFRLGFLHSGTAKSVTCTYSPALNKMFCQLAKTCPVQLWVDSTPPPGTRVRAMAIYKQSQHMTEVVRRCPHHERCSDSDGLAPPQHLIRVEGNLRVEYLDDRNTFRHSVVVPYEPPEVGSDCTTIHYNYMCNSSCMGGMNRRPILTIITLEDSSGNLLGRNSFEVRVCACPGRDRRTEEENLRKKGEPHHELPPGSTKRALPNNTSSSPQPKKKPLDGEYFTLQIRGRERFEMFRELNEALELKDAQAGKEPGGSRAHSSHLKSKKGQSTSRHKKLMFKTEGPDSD
Chain of Retinoic acid receptor alpha (Homo sapiens) (P10276 whole entry, looked up, the tested form may be a part): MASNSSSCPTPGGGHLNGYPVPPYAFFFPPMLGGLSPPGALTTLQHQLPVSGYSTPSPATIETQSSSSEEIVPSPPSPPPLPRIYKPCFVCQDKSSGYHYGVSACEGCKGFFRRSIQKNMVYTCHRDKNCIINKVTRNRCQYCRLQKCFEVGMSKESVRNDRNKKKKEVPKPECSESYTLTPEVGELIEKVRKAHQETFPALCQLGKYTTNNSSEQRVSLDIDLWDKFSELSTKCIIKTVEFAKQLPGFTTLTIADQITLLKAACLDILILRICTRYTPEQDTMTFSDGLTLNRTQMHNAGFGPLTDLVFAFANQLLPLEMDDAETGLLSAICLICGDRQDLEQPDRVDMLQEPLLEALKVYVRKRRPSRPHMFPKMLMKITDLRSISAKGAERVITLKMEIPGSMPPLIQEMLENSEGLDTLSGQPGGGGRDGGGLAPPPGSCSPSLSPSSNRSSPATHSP
Chain of human Retinoic Acid Receptor gamma (RARg), RARG (gene 5916) (P13631 whole entry, looked up): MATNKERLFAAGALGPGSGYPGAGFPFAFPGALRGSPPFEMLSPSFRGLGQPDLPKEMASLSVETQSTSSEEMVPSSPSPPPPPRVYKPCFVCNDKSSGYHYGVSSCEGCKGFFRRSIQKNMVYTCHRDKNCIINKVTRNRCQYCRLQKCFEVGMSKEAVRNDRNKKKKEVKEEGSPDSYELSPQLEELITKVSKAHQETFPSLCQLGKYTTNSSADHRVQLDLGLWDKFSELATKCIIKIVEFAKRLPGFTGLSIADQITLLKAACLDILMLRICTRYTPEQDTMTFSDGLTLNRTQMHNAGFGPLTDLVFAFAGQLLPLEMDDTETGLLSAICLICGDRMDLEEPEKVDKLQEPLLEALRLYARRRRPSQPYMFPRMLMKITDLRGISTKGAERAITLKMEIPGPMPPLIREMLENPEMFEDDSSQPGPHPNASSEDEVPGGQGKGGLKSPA

`N[C@@H](Cc1c[nH]c2ccccc12)C(=O)O`: the compound was called inactive in experiment [1], in experiment [2], in experiment [3], in experiment [4], in [5] and in experiment [6]. Moreover, the outcome in experiment [7], in experiment [8], in experiment [9], in experiment [10], in [11] and in experiment [12] was inactive. The call in [13], in experiment [14], in experiment [15] and in experiment [16] was inactive.
As a reminder, the AC50 is the midpoint of the concentration-response curve, whichever way the signal moves. Take `CC(=O)O[C@]1(C(C)=O)CC[C@H]2[C@@H]3C=C(Cl)C4=CC(=O)[C@@H]5C[C@@H]5[C@]4(C)[C@H]3CC[C@@]21C`: the AC50 in experiment [1] was 164 µM (active); in experiment [3], 48.4 µM (active) [middle of 4 runs]; in experiment [4] it was 73.6 µM (active) and 64.9 µM (active) and 45.3 µM (active); in experiment [12] it was 29.5 µM (active). The compound was classed as inactive in experiment [1], in experiment [2], in experiment [3], in experiment [4], in experiment [5] and in experiment [6]. Also, the outcome in experiment [7], in experiment [8], in [9], in experiment [10], in [17] and in experiment [13] was inactive. The compound was called inactive in experiment [16].
`CCCCC(CC)CO` (stereo unspecified): the call in experiment [1], in experiment [2], in experiment [3], in experiment [4], in experiment [18] and in [5] was inactive. The outcome in experiment [6], in experiment [7], in experiment [8], in [9], in [10] and in [12] was inactive. Further, the result in experiment [13] and in experiment [16] was inactive.
For the compound `CC(=O)[C@@]1(O)CC[C@H]2[C@@H]3CCC4=CC(=O)CC[C@]4(C)[C@H]3CC[C@@]21C`, the outcome in experiment [1], in experiment [2], in experiment [3], in [4], in [5] and in experiment [6] was inactive. In addition, the result in [7], in [8], in [9], in [10], in experiment [12] and in experiment [13] was inactive. Besides, the result in experiment [16] was inactive. For the same compound, the AC50 in experiment [2] is 20.4 µM (active) and 51.9 µM (active).
For `C=CCc1ccc(OC)c(OC)c1`, the compound was called inactive in experiment [1], in [2], in experiment [3], in experiment [4], in experiment [5] and in experiment [6]. For the same compound, the outcome in [7], in experiment [8], in [9], in [10], in experiment [12] and in experiment [17] was inactive. The compound was classed as inactive in [16]. Moreover, in experiment [13], the AC50 was 28.8 µM (active).
`C/C=C/c1ccc(OC)cc1`: the call in [1], in experiment [2], in experiment [3], in experiment [4], in experiment [5] and in [6] was inactive. For the same compound, the outcome in experiment [7], in experiment [8], in experiment [9], in experiment [10], in [12] and in [13] was inactive.
In the case of `CCOCCOCCO`, the outcome in experiment [1], in experiment [2], in [3], in [4], in [5] and in experiment [6] was inactive. For the same compound, the result in [7], in experiment [8], in experiment [9], in experiment [10], in experiment [12] and in experiment [17] was inactive.
For the compound `CCCCCCC(C=O)=Cc1ccccc1`, the compound was called inactive in experiment [1], in experiment [2], in experiment [4], in [19], in experiment [13] and in experiment [15]. The AC50 in [3] was 27.8 µM (active) and 41 µM (active); in experiment [4] it was 159 µM (active); in [5] it was 27.4 µM (active); in [6], 36.6 µM (active); in [7], 35.6 µM (active); in [8], 36.6 µM (active). Also, the AC50 in experiment [9] is 27.2 µM (active) and 15.8 µM (active); in experiment [10], 36.6 µM (active); in experiment [12] it was 31.8 µM (active); in experiment [17] it was 27.4 µM (active) and 6.91 µM (active); in experiment [13], 100 µM (active).
